Data published in PubChem BioAssay (NCATS).
Inconclusive results are not listed. Activity calls are given as the source filed them. Unless noted, calls follow the shape of the dose curve; as a rule, active = well fitted curve in the direction sought with a large enough effect; inconclusive = small, poorly fitted or top-dose-only effect, or another doubt; inactive = no such curve, though single readings can be large; an effect the other way counts as inactive or inconclusive.

How the values were obtained:
[1] = target: Calcium and integrin-binding protein 1 (Homo sapiens) (UniProt Q99828); experiment: Validation qHTS for Identification of Calcium Integrin Binding protein 1 (CIB1) Competitor (AID 1508618); also: % is scaled to controls: 0 for no effect and ±100 for the full control effect
Sequence of Calcium and integrin-binding protein 1 (Homo sapiens) (Q99828 whole entry, looked up): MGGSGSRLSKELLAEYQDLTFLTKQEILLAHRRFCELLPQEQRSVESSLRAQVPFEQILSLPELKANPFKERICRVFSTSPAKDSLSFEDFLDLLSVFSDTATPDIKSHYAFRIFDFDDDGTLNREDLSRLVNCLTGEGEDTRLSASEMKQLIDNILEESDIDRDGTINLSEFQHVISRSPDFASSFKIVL
In short: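 In this qHTS validation, the LOPAC set (up to 114 uM) was tested for blocking CIB1 binding to a fluorescein-tagged alphaIIb peptide, with FP detection at 480/540 nm.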

[2] = target: Calcium and integrin-binding protein 1 (Homo sapiens) (UniProt Q99828); experiment: Primary qHTS for Identification of Calcium Integrin Binding Protein 1 (CIB1) Competitor (AID 1508620);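 also: GST tagged CIB1 binding a fluorescein labelled alphaIIb integrin peptide tracer; top concentration of the series differs between compounds; % is scaled to controls: 0 for no effect and ±100 for the full control effect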
In short: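 Fluorescence polarization competition: CIB1-GST (1 uM final) preincubated with compound 15 min at room temperature, then FITC-labeled alphaIIb peptide (100 nM final) added for another 15 min. Polarization read at Ex 480/Em 540.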

[3] = Counterscreen qHTS for small molecule stabilizers of the endoplasmic reticulum resident proteome: GLuc-NoTag assay (AID 1508627); also: potency is read from the fitted curve at half-maximal effect;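 as to activity change, negative = inhibition: series mostly up to about 76 µM; 0% = thapsigargin alone and -100% = DMSO vehicle control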
In short: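 Secreted GLuc lacking the SERCaMP modification is measured in SH-SY5Y cells exposed to compound for 19 h and then to thapsigargin (100 nM, 4 h) to deplete ER calcium; hits retested at 11 concentrations, up to 76.6 uM.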

[4] = Cell Viability qHTS for small molecule stabilizers of the endoplasmic reticulum resident proteome (AID 1508629); conditions: cell viability counter-screen, 100 nM thapsigargin for final 4 h;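 also: human SH-SY5Y neuroblastoma cells carrying the GLuc-SERCaMP reporter; compound exposure about 46 h in total before the viability read; % is scaled to controls: 0 for no effect and ±100 for the full control effect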
Papain (Carica papaya) = Papain (Carica papaya) (UniProt P00784); experiment: Primary qHTS assay for inhibitors of the protease papain (AID 1645873);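 also: papain turnover of Z-FR-AMC read as the AMC fluorescence gain over 10 min; series mostly up to about 50 µM; % is scaled to controls: 0 for no effect and ±100 for the full control effect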
Sequence of Papain (Carica papaya) (P00784 whole entry, looked up, the tested form may be a part): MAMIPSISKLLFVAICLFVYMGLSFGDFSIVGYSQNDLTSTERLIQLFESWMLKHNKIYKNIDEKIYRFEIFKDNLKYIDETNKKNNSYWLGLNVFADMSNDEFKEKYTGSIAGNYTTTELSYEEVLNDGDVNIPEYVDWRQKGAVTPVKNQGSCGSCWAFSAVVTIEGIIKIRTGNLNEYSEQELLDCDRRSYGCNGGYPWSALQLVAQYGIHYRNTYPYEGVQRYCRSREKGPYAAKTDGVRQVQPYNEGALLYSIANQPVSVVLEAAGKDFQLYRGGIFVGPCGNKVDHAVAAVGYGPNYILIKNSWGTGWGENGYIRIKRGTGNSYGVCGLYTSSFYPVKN

[5] = Primary qHTS for inhibitors of nuclear receptor binding SET domain protein 2 (NSD2) in an RCH-ACV wild type WT cells (2C) (AID 1645877); also: nearly all actives have a fitted effect of over 70% in size; also: potency is read from the fitted curve at half-maximal effect
[6] = target: Catechol O-methyltransferase (Homo sapiens) (UniProt P21964); experiment: Confirmatory Screen for Target Class Profiling of Small Molecule Inhibitors of Methyltransferases (AID 1745852); conditions: MTase-Glo luminescence, SAH detection, recombinant enzyme; measured here: COMT max response; stronger effect = lower value
Sequence of Catechol O-methyltransferase (Homo sapiens) (P21964 whole entry, looked up): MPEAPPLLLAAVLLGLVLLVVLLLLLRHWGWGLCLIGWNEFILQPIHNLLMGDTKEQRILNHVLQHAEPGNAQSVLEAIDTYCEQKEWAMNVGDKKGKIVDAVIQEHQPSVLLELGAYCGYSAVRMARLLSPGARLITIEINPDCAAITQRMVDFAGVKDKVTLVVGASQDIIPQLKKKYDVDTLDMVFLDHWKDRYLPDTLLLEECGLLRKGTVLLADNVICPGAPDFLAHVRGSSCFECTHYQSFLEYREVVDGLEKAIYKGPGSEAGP

[7] = Primary qHTS for small molecule stabilizers of the endoplasmic reticulum resident proteome: Secreted ER Calcium Modulated Protein (SERCaMP) assay (AID 1508630); also: % is scaled to controls: 0 for no effect and ±100 for the full control effect
In short: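 The SH-SY5Y reporter protocol was run at 3 concentrations up to 38.3 uM (primary) or 11 concentrations (follow-up): 16 h compound, 100 nM thapsigargin for 4 h, then extracellular luciferase luminescence.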

[8] = A High-Content qHTS Against Drug Library for the Identification of Small Molecules that Inhibit DYT1 Early Onset Primary Dystonia-Associated Cell Pathology (AID 1645839; calls by dose curve; also: series mostly up to about 46 µM)
In short: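 Induced EGFP-delE TorsinA cells are imaged after 48 h of compound treatment. Punctate fusion-protein distribution gives the %pathology value, while nuclei counts flag toxicity. Wild-type EGFP-hTOR1A cells define the normal pattern.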

[9] = target: Cytochrome P450 2D6 (Homo sapiens) (UniProt P10635); experiment: Cytochrome P450 family 2 subfamily D member 6 (CYP2D6) small molecule antagonists: luciferase biochemical (cell-free) qHTS assay (AID 1645840; active = well fitted curve in the direction sought with a large enough effect in the repeat runs; an effect the other way counts as inactive or inconclusive; also: nearly all actives have a fitted effect of over 55% in size; also: potency is read from the fitted curve at half-maximal effect)
Sequence of Cytochrome P450 2D6 (Homo sapiens) (P10635 whole entry, looked up): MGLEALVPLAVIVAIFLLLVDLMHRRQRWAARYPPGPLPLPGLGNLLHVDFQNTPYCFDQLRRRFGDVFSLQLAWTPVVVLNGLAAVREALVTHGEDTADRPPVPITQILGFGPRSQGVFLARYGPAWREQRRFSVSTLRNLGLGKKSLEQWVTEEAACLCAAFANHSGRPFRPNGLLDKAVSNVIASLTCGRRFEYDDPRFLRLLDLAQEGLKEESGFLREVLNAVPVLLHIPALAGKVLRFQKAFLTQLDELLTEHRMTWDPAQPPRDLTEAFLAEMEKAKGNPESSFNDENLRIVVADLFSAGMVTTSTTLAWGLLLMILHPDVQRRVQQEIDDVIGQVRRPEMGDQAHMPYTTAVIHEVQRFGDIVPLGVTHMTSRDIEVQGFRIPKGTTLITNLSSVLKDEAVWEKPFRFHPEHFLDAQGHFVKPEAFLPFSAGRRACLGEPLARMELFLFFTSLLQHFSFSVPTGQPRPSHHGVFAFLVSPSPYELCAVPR
In short: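 P450-Glo CYP2D6 system: proluciferin substrate converted by enzyme to luciferin, read by luminescence proportional to activity. Enzyme-substrate mix with compound 10 min at room temperature, then NADPH regeneration 1 h before detection reagent.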

[10] = target: Cytochrome P450 3A4 (Homo sapiens) (UniProt P08684); experiment: Cytochrome P450 family 3 subfamily A member 4 (CYP3A4) small molecule antagonists: luciferase qHTS assay (AID 1645841; active = well fitted curve in the direction sought with a large enough effect in the repeat runs; an effect the other way counts as inactive or inconclusive; also: nearly all actives have a fitted effect of over 45% in size)
Sequence of Cytochrome P450 3A4 (Homo sapiens) (P08684 whole entry, looked up): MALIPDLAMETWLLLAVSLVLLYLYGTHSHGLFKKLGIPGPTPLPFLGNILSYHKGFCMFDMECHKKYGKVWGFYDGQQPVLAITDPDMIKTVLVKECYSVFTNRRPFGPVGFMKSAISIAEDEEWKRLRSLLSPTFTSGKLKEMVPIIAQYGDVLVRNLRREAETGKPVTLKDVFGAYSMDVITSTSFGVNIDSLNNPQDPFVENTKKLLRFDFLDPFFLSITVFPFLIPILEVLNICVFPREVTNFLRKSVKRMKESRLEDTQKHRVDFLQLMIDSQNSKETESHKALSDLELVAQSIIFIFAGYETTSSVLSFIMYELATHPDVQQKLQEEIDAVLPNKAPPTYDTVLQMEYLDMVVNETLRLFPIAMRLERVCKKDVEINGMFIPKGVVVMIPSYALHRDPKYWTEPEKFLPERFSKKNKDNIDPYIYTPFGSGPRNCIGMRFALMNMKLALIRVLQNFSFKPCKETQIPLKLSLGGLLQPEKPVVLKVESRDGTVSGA
In short: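 P450-Glo CYP3A4 enzyme with proluciferin substrate was preincubated with DMSO-dissolved compounds for 10 min at room temperature. NADPH regeneration solution started a 1 h reaction. Detection reagent stopped it, and luminescence was read after 20 min.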

[11] = target: Cytochrome P450 2C9 (Homo sapiens) (UniProt P11712); experiment: Cytochrome P450 family 2 subfamily C member 9 (CYP2C9) small molecule antagonists: luciferase biochemical (cell-free) qHTS assay (AID 1645842; active = well fitted curve in the direction sought with a large enough effect in the repeat runs; an effect the other way counts as inactive or inconclusive; also: nearly all actives have a fitted effect of over 55% in size; also: potency is read from the fitted curve at half-maximal effect)
Sequence of Cytochrome P450 2C9 (Homo sapiens) (P11712 whole entry, looked up): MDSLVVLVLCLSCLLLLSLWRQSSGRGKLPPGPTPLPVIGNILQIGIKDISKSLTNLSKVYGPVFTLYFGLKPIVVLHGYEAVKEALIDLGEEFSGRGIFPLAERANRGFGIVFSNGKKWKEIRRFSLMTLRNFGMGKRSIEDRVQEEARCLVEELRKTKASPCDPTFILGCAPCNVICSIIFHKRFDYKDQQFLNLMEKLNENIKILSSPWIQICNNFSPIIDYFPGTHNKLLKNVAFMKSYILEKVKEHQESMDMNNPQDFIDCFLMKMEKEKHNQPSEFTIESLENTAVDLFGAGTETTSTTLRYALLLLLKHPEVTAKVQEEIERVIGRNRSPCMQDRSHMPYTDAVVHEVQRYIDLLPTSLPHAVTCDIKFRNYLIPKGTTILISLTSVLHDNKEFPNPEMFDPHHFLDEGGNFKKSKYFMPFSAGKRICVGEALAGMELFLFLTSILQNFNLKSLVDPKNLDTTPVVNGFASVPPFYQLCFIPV
In short: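 P450-Glo CYP2C9 system: proluciferin substrate with enzyme in mix containing 0.4% BSA, 10 min at room temperature, then NADPH regeneration solution added and incubated 1 h at 37C. Detection reagent stopped reaction; luminescence read after 20 min as RLU.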

[12] = Primary qHTS for inhibitors of nuclear receptor binding SET domain protein 2 (NSD2) in an isogenic RCH-ACV NSD2 p.E1099K mutant (9B) (AID 1645876); also: % is scaled to controls: 0 for no effect and ±100 for the full control effect; nearly all actives have a fitted effect of over 70% in size
[13] = Confirmatory qHTS for small molecule stabilizers of the endoplasmic reticulum resident proteome: Secreted ER Calcium Modulated Protein (SERCaMP) assay (AID 1508628); also: nearly all actives have a fitted effect of over 40% in size; also: potency is read from the fitted curve at half-maximal effect
In short: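 Reporter secretion upon ER calcium depletion (100 nM thapsigargin, 4 h, 37C) is measured as medium luminescence with coelenterazine, after 16 h compound pretreatment of SH-SY5Y-GLuc-SERCaMP cells; primary at three concentrations up to 38.3 uM, follow-up at 11 (up to 76.6 uM).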

COc1cc(C(=O)OCCCN2CCCN(CCCOC(=O)c3cc(OC)c(OC)c(OC)c3)CC2)cc(OC)c1OC
-6.42%: activity [6]
inactive: outcome [1] | Potency [2] | Potency [3] | max response [4] -32.9% | Potency (Papain (Carica papaya))
active: Potency [5] 23.7 µM

CC(=O)Nc1nnc(S(N)(=O)=O)s1
inactive: outcome [1] | Potency [2] | Potency [7] | Potency [8] | Potency [9] | outcome [10] | Potency [11] | Potency (Papain (Carica papaya)) | Potency [12] | Potency [5]

CCC(=O)c1ccc2c(c1)N(CCCN(C)C)c1ccccc1S2
active: Potency [9] 0.49 µM
6.41%: activity [6]
inactive: outcome [1] | Potency [2] | Potency [3] | Potency [13] | Potency [11] | Potency (Papain (Carica papaya))

CNC1(C)C2CCC(C2)C1(C)C (configuration not stated)
inactive: outcome [1] | Potency [2] | Potency [7] | Potency [8] | Potency [9] | Potency [11] | Potency (Papain (Carica papaya)) | Potency [12] | Potency [5]

c1cc(CN2CCCCC2)cc(OCCCNc2nc3ccccc3s2)c1
inactive: outcome [1] | Potency [2] | Potency [3] | max response [4] -7.44% | Potency [11] | Potency (Papain (Carica papaya))
active: Potency [13] 12.6 µM | Potency [9] 1.74 µM

OCCN1CCN(CCCN2c3ccccc3C=Cc3ccccc32)CC1
active: Potency [9] 13.8 µM
inactive: outcome [1] | Potency [2] | Potency [3] | max response [4] -5.61% | Potency [11]

CC1=NS(=O)(=O)c2cc(Cl)ccc2N1
inactive: outcome [1] | Potency [2] | Potency [7] | Potency [8] | Potency [9] | Potency [11] | Potency (Papain (Carica papaya)) | Potency [12] | Potency [5]

COC(=O)[C@@H](N)Cc1ccc(O)c(O)c1
active: Potency [13] 35.5 µM
134%: activity [6]
inactive: outcome [1] | Potency [2] | max response [4] -5.59% | Potency [8] | Potency [9] | Potency [11] | Potency (Papain (Carica papaya))

O=C(O)CN(CCN(CC(=O)O)CC(=O)O)CCN(CC(=O)O)CC(=O)O
inactive: outcome [1] | Potency [2] | Potency [3] | Potency [13] | max response [4] 25% | Potency [7] | Potency [8] | Potency [9] | Potency [11] | Potency (Papain (Carica papaya)) | Potency [12]

CN(C)CC[C@@H](c1ccc(Br)cc1)c1ccccn1
inactive: outcome [1] | Potency [2] | Potency [3] | Potency [7] | Potency [8] | Potency [11] | Potency (Papain (Carica papaya)) | Potency [12]
-5.16%: activity [6]
active: Potency [9] 4.9 µM

C[N+](C)(C)CCOC(N)=O
inactive: outcome [1] | Potency [2] | Potency [7] | Potency [8] | Potency [9] | Potency [11] | Potency (Papain (Carica papaya))

CN(C)CCCN1c2ccccc2Sc2ccccc21
inactive: outcome [1] | Potency [2] | max response [4] -13.5% | Potency (Papain (Carica papaya))

O=C(CCNNC(=O)c1ccncc1)NCc1ccccc1
inactive: outcome [1] | Potency [2] | Potency [7] | Potency [8] | Potency (Papain (Carica papaya)) | Potency [12] | Potency [5]
active: Potency [9] 15.5 µM | Potency [11] 5.49 µM

CN(C)C/C=C(/c1ccc(Br)cc1)c1cccnc1
inactive: outcome [1] | Potency [2] | Potency [3] | max response [4] 4.56% | Potency (Papain (Carica papaya)) | Potency [12] | Potency [5]

CN(C)C(=O)Oc1ccc[n+](C)c1
inactive: outcome [1] | Potency [2] | Potency [7] | Potency [8] | Potency [9] | Potency [11] | Potency (Papain (Carica papaya)) | Potency [12] | Potency [5]

C[C@]12CCC(=O)C=C1CC[C@@H]1[C@@H]2CC[C@@]2(C)[C@H]1CC[C@]2(O)C(=O)CO
inactive: outcome [1] | Potency [2] | Potency [7] | Potency [8] | Potency [9] | Potency [11]

CC(C)(C)NCC(O)c1cc(O)cc(O)c1 (configuration not stated)
inactive: outcome [1] | Potency [2] | Potency [7] | Potency [8] | Potency [9]

COC(=O)[C@H]1[C@H]2C[C@@H]3c4[nH]c5cc(OC)ccc5c4CCN3C[C@H]2C[C@@H](OC(=O)c2cc(OC)c(OC)c(OC)c2)[C@@H]1OC
active: Potency [13] 15.8 µM | Potency [9] 15.5 µM
inactive: outcome [1] | Potency [2] | Potency [12] | Potency [5]

CN(C)[C@@H]1C(=O)C(C(N)=O)=C(O)[C@@]2(O)C(=O)C3=C(O)c4c(O)ccc(Cl)c4[C@@H](O)[C@H]3C[C@@H]12
-43.5%: activity [6]
inactive: outcome [1] | Potency [2] | Potency [7] | Potency [8] | Potency [9] | outcome [10]

C(=C\c1ccccc1)/CN1CCN(C(c2ccccc2)c2ccccc2)CC1
inactive: outcome [1] | Potency [2] | Potency [3] | Potency (Papain (Carica papaya)) | Potency [12] | Potency [5]

CCc1cccc(N(C)C(N)=Nc2cccc3ccccc23)c1
active: Potency [3] 39.8 µM | Potency [13] 15.8 µM | Potency [9] 0.11 µM
-0.0494%: activity [6]
inactive: outcome [1] | Potency [2] | max response [4] -28.6% | Potency (Papain (Carica papaya))

CN1CCN(CC(=O)N2c3ccccc3C(=O)Nc3cccnc32)CC1
inactive: outcome [1] | activity change, negative = inhibition [2] -0.936% [at 12.4 µM] | Potency [7] | % pathology change, negative = correction [8] 18.1% [at 4.63 µM] | activity change, negative = inhibition [9] 3.24% [at 4.83 µM] | activity change, negative = inhibition [11] 3.44% [at 4.83 µM] | Potency (Papain (Carica papaya))

O=C(CCCN1CCC(O)(c2cccc(C(F)(F)F)c2)CC1)c1ccc(F)cc1
inactive: outcome [1] | Potency [2] | max response [4] -8.14% | Potency [8] | Potency [11] | Potency (Papain (Carica papaya))

NC(=O)c1cn(Cc2c(F)cccc2F)nn1
inactive: outcome [1] | Potency [2] | Potency [7] | Potency [8] | Potency [9] | Potency [11] | Potency (Papain (Carica papaya)) | Potency [12] | Potency [5]

CC(C(=O)O)c1ccc(CC2CCCC2=O)cc1 (configuration not stated)
inactive: outcome [1] | Potency [2] | Potency [7] | Potency [8] | Potency [9] | outcome [10] | Potency (Papain (Carica papaya)) | Potency [12] | Potency [5]
